# NS1 function inh: blocks influenza NS1 protein function. AID 2326. actives 0.4% (n = 270,000). Potency, µM (doses to about 46.1 µM), without a hit: top-dose activity, positive = more growth; calls by dose curve; further: potency means the concentration at half of the fitted maximal effect; actives are rising curves; nearly all actives have a fitted effect of over 50% in size
#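 Compounds were scored for reversing the slow growth caused by influenza A NS1 in S. cerevisiae, measured by optical density at 600 nm. Assay medium contained 2% galactose at pH 6.0; NS1-free yeast of the same strain were the positive control.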
# LmPK inh: inhibitors of Leishmania mexicana pyruvate kinase. Q27686. purified LmPK, Kinase-Glo ATP luminescence, 1 h. Potency, µM (series often up to 57.5 µM), inactives show at the highest dose activity change, negative = inhibition, actives largely listed as inhibitors. actives 0.37% (n = 290,000). AID 1721; further: potency means the concentration at half of the fitted maximal effect; on the % scale 0 is the no-effect control and ±100 the full control effect
# Target sequence (Q27686 whole entry, looked up): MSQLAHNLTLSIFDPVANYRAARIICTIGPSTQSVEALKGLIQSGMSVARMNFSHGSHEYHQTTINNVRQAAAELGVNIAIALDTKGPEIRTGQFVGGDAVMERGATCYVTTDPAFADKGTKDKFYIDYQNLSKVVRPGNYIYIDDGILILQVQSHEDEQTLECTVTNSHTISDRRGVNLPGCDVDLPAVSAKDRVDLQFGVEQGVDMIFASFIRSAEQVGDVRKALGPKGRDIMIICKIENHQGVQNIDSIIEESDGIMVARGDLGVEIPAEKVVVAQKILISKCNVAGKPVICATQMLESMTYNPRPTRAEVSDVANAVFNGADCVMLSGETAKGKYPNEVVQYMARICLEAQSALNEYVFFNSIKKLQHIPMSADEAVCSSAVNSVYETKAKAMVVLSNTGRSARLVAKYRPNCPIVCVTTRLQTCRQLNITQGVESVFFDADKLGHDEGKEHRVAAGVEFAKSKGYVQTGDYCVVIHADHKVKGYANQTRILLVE
#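 0.1 nM LmPK, 0.5 mM PEP, 0.1 mM ADP; 50 mM imidazole pH 7.2, 7 mM MgCl2, 50 mM KCl; 1 h RT. Kinase-Glo luminescence readout, normalized to no-enzyme (full inhibition) and uninhibited wells.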
# RE007 growth inh: less growth of the S. pombe RE007 Vpr strain; actives 0.21% (n = 360,000); Potency, µM (doses to about 92.2 µM), for inactives: top-dose activity change, negative = less growth, actives largely listed as inhibitors; S. pombe RE007 Vpr strain, BacTiter-Glo ATP luminescence, 24 h; active means well fitted falling curve with a large enough effect; inconclusive means small, poorly fitted or top-dose-only effect; inactive means no such curve, though single readings can be large or run the other way; further: potency means the concentration at half of the fitted maximal effect; on the % scale 0 is the no-effect control and ±100 the full control effect; nearly all actives have a fitted effect of over 50% in size
#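 Fission yeast strain RE007, carrying one chromosomally integrated HIV-1 vpr copy, was seeded at OD 0.01 in PMG+AL medium with 23 nL pinned compound. After 24 h at 30 °C and 99% humidity, viability was read by BacTiter-Glo luminescence.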
# TbPYK inhibitor: T. brucei pyruvate kinase inhibition. TbPYK enzyme, Kinase-Glo Plus ATP luminescence, 45 min. Potency, µM (top dose mostly 76.8 µM), without a hit: at the top dose activity, negative = inhibition, most hits filed as inhibitors. actives 0.12% (n = 410,000). AID 624173; further: potency means the concentration at half of the fitted maximal effect; on the % scale 0 is the no-effect control and ±100 the full control effect; nearly all actives have a fitted effect of over 50% in size
#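 Readout: single end-point luminescence (Kinase-Glo Plus, 10 min). Reaction conditions were TbPYK/substrate plus 130 uM ADP, 45 min at RT, pH 7.2 TEA buffer. No-enzyme wells served as controls, and data were normalized before concentration-response fitting.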
# Flu NS1 inh: influenza NS1 function inhibition validation. 1,400 tested, under 10 active. activity change, negative = inhibition, % at 32.9 µM. influenza NS1 function cell assay, 15-point titration. AID 492980. shares compounds with NS1 function inh; calls by dose curve; further: 0% is about no effect
# PR8 titer: influenza NS1 inhibitors: inhibition of influenza A/PR/8/34 replication; shares compounds with NS1 function inh; MDCK infected influenza A/PR/8/34, virus titer TCID50; active compounds read low; virus titer (log TCID50), log10 TCID50 at 5 µM; actives 30% (n = 95); AID 504647; call rule not given here
# The depositor's hits bear a star; ? = inconclusive; . = not tested or not shown; [ ] = remark or other dose. A selection: hits, their analogues and other compounds. The true share with any hit is near 0.77%. Unless noted, the call rests on the fitted dose curve; in most records, active means well fitted curve in the direction sought with a large enough effect; inconclusive means small, poorly fitted or top-dose-only effect, or another doubt; inactive means no such curve, though single readings can be large; an effect the other way counts as inactive or inconclusive.
SMILES,NS1 function inh,LmPK inh,RE007 growth inh,TbPYK inhibitor,Flu NS1 inh,others
N#C/C(=C\c1ccc(-c2ccc(C(=O)O)cc2)o1)C(=O)Nc1ccccc1C(=O)O,.,.,.,-3%,.,
Cc1c(Cc2ccccc2)c(=O)oc2cc(OCC(=O)N3CCC(C(=O)O)CC3)ccc12,?,-6%,2%,-5%,.,
CN(Cc1cccc(F)c1)C(=O)c1ccc(S(=O)(=O)C(F)F)cc1,2.8µM*,-3%,-3%,-6%,0,
COc1ccc(OC)c(NC(=O)N[C@@H](Cc2ccccc2)C(=O)O)c1,5%,6%,-3%,-9%,.,
CC(C)(C)OC(=O)CNC(=O)c1[nH]cnc1C(=O)N[C@@H](Cc1ccccc1)C(=O)OC(C)(C)C,-6%,5%,0%,4%,.,
Cc1ccc(-c2nn(C)c(=O)c3ccccc23)cc1S(=O)(=O)NCCN1CCOCC1,5%,1%,-2%,-3%,.,
CN=c1sc(C(=O)Nc2ccccc2)c(C)n1C,.,-4%,-24%,-4%,.,
Cc1ccc(/C(N)=N/OC(=O)c2ccco2)cc1,-35%,?,-28%,-9%,.,
Cc1ccc(NC(=S)/N=C(\N)Nc2nc(C)c3ccccc3n2)cc1C,11µM*,0%,17%,-3%,-24,
COc1ccc(C)cc1NC(=O)C(Sc1nnc(-c2cccs2)o1)c1ccccc1 (stereo not drawn),11µM*,-3%,1%,0%,-26,
CC(C)(C)c1nc(N2CCN(C(=O)c3ccco3)CC2)c2nnn(Cc3ccccc3Cl)c2n1,13µM*,6%,2%,5%,?,
CCN(CC)c1nc2c3c(nc4c(c3c1C#N)CC(=O)N4c1ccc(Cl)cc1)NC(C)=N2,14µM*,-6%,3%,5%,29,
CCOc1ccc(CCNC(=O)Cc2nn[nH]n2)cc1OCC,?,0%,9%,-3%,9,
Cc1nc2ccn(Cc3ccco3)c(=O)c2cc1C(=O)NCc1ccc(Cl)cc1,.,.,.,0%,.,
O=C(O)c1cc(NS(=O)(=O)c2ccc(NCc3ccccc3)c([N+](=O)[O-])c2)cc(C(=O)O)c1,14µM*,16%,9%,6%,33,
O=C(NC(=S)Nc1ccccc1N1CCCC1)c1ccccc1[N+](=O)[O-],10%,1%,6%,-10%,.,
CC(C)Oc1ccc(/C(O)=C2/C(=O)C(=O)N(CCCN3CCOCC3)C2c2ccncc2)cc1 (stereo not drawn),15%,.,.,.,.,
CCOCCc1nn2c(=O)cc(COC(=O)C3CCCCC3)nc2s1,.,.,.,0%,.,
Cn1c(=O)cc(OCCCC(=O)NCCCN2CCN(Cc3ccccc3)CC2)c2ccccc21,3.5µM*,2%,-11%,0%,-16,
O=C(O)CCC(O)=C1S(=O)(=O)OCCOS1(=O)=O,-3%,.,.,.,.,
O=C(O)c1ccc2nc(-c3ccccc3)sc2c1,-23%,?,-3%,-23%,.,
Cc1cc2nc3c(=O)n(C4CCCCC4)c(=O)[nH]c3nc2cc1N,7.9µM*,-8%,0%,?,0,
COc1ccccc1-n1c(SCC(=O)N2CCCC2)nc2cccnc21,2µM*,0%,-2%,-22%,-4,
COc1ccc(C(=O)Nc2nnc(S(=O)(=O)N3CCN(c4ccc(F)cc4)CC3)s2)cc1,.,.,.,4%,.,
CCOC(=O)N1CCC(c2nc(C)sc2C(=O)O)CC1,?,1%,14%,-7%,-3,
SMILES,NS1 function inh,LmPK inh,RE007 growth inh,TbPYK inhibitor,Flu NS1 inh,others
Nc1ccc(-c2nc3ccc(C(=O)O)cc3s2)cc1,0%,?,-8%,?,.,
COc1ccc(NC(=O)N2CCCC3(CCN(C(C)=O)CC3)C2)cc1,.,.,.,4%,.,
CCOC(=O)c1ccc(N2N=C(C)/C(=C/C=C/c3ccco3)C2=O)cc1,15%,0%,-9%,1%,.,
COC(=O)c1c(NC(=S)Nc2cc(OC)c(Cl)cc2OC)sc2c1CCCCC2,11µM*,2%,6%,1%,5,PR8 titer=8.5
CCOc1ccc(N2C(=O)/C(=C\c3ccccc3OC)S(=O)(=O)C2c2cccc([N+](=O)[O-])c2)cc1 (stereo not drawn),11µM*,-2%,-13%,4%,-34,
Cc1cc2cc(CNC(=O)c3cccc([N+](=O)[O-])c3)ccc2n1C,20%,1%,-4%,3%,.,
COc1ccc(-n2c(SCC(=O)Nc3ccc4c(c3)OCO4)nc3ccccc3c2=O)cc1,22µM*,-2%,11%,-1%,18,
Nc1cc(=O)[nH]c(SCC(=O)Nc2cc(Cl)cc(Cl)c2)n1,10%,5%,27%,-1%,.,
Cc1ccc2nc(-c3ccc(NS(=O)(=O)c4c(C)n(C)c(=O)n(C)c4=O)cc3)sc2c1,7.9µM*,-1%,-10%,0%,4,
COCc1nnc(NC(=O)COc2ccc3c(c2)OCO3)s1,-3%,-4%,3%,2%,.,
Cc1ccc(Nc2c(F)cccc2Cl)c(CC(=O)O)c1,.,.,.,6%,.,
Cc1ccc(C(=O)Cc2ccccc2)c(O)c1,.,.,-14%,3%,.,
COc1cccc(/C=C2\C(=O)N(c3cccc(C)c3)C(=O)c3ccccc32)c1,?,0%,-1%,-14%,?,
Cc1cc(Br)ccc1NC(=O)c1coc(=O)c2ccccc12,.,.,.,3%,.,
C=CCN1CC(c2nc3ccccc3n2CCOc2ccccc2)CC1=O (stereo not drawn),?,-4%,1%,-4%,-24,
Cc1ccc2c(=O)c(C(=O)c3ccc(F)cc3)cn(CC(=O)NCc3ccccc3)c2n1,.,.,.,-1%,.,
Cc1ccc(C)c2[nH]c(=O)c(CN(Cc3ccc4c(c3)OCO4)Cc3nnnn3Cc3ccco3)cc12,11µM*,3%,10%,-3%,2,
C/C(=N\NC(=O)c1cc(C)[nH]n1)c1cccs1,.,-23%,-19%,0%,.,
O=C1NC(=O)N(c2ccccc2)C(=O)/C1=C\c1ccc([N+](=O)[O-])s1,-3%,-3%,?,?,.,
COc1ccc(-c2c(C)nc(N)nc2-c2ccc(OCc3ccc(C)cc3)cc2O)cc1OC,3.2µM*,4%,2%,2%,2,
COc1cccc2c1OCC/C2=N\NC(=O)COc1ccc(C)cc1,?,1%,0%,-10%,-28,
CC1=C(C#N)c2nc(N)c(C#N)c(C)c2/C1=C\c1ccc(C)cc1,13µM*,-7%,.,.,?,
O=C(NCc1ccccc1)N[C@@H](Cc1ccccc1)C(=O)O,6%,-1%,-11%,-1%,.,

# High-throughput results deposited in PubChem BioAssay by National Center for Advancing Translational Sciences (NCATS).
